Test results taken from PubChem BioAssay (EPA / NIEHS).
Values joined by “and” are separate entries in the source; they are usually repeats but may differ in a detail not shown here. Identical values can stand only once. Inconclusive results are not listed. Some structures have more than one record in an assay (separate samples or runs), and their calls can disagree. Active and inactive are the calls of the source. How the source made its calls, unless noted: active means hit-call score of the fitted dose curve at least 0.9, where 1 is the maximum; inactive means score below 0.9.

Tests used:
[1] = CCTE_Mundy_HCI_Cortical_Synap_Neur_Matur_NeuriteSpotCountPerNeuron: CCTE's Synaptogenesis and Neurite Maturation Assay in rat cortical cells for Neurite Spot Count per Neuron Count, Mundy Lab (AID 2284215)
Outline: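 Rat cortical primary cultures; AraC DIV 5 to arrest glia; dosing + media change DIV 7; fixed DIV 12. Anti-MAP2/anti-synaptophysin, Hoechst nuclei; HCI puncta count per neuron, positive fitting direction vs DMSO.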

[2] = CCTE_Mundy_HCI_Cortical_Synap_Neur_Matur_SynapseCount: CCTE's Synaptogenesis and Neurite Maturation Assay in rat cortical cells for Synapse Count, Mundy Lab (AID 2284218)
Outline: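 Rat primary cortical cells in 96-well plates received AraC at DIV 5 and were dosed with chemicals at DIV 7 with media change, through DIV 12 (288.33 h). Synapses per neuron counted by high-content imaging of MAP2/synaptophysin/Hoechst staining, versus DMSO baseline.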

[3] = CCTE_Mundy_HCI_Cortical_Synap_Neur_Matur_NeuriteCount: CCTE's Synaptogenesis and Neurite Maturation Assay in rat cortical cells for Neurite Count, Mundy Lab (AID 2284222)
Outline: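 In this multiplexed morphology readout, rat primary cortical neurons are fixed at DIV 12 following dosing at DIV 7 and stained for MAP2, synaptophysin and nuclei. High-content image analysis yields neurite count.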

[4] = CCTE_Mundy_HCI_Cortical_Synap_Neur_Matur_CellBodySpotCount: CCTE's Synaptogenesis and Neurite Maturation Assay in rat cortical cells for Cell Body Spot Count, Mundy Lab (AID 2284223)
Outline: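 Rat cortical neurons; AraC @ DIV 5; dose + media change DIV 7; fix DIV 12; anti-MAP2/anti-synaptophysin IF, Hoechst; HCI count of soma synaptophysin puncta/neuron; DMSO = negative control.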

[5] = UKN4_HCS_LUHMES_cell_viability: Viability Assessment in the University of Konstanz (UKN) Leist Lab Neurite Outgrowth Assay in human LUHMES cells (UKN4) (AID 2284232)
Outline: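 LUHMES cells differentiated 2 days, replated without cAMP/GDNF, then exposed to compounds for 24 h from attachment. Viability read by high-content fluorescence imaging after 30 min live-staining with H-33342 and calcein-AM; bidirectional fit relative to DMSO baseline.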

[6] = UKN2_HCS_IMR90_cell_viability: Viability Assessment in the University of Konstanz (UKN) Leist Lab Neural Crest Cell Migration Assay in human induced IMR90 Pluripotent Stem Cells (UKN2) (AID 2284233);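 further: viability of neural crest cells differentiated from IMR90 iPSC measured by calcein-AM fluorescence imaging; cells exposed to compound for 24 h after a 24 h migration phase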
Outline: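 Neural crest cells derived from IMR90 iPSC migrate into a stopper-free zone for 24 h in EGF/FGF medium, then are exposed to compound for 24 h. Viability assessed by calcein-AM and Hoechst staining with high-content imaging, fitted bidirectionally versus DMSO.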

[7] = CCTE_Mundy_HCI_Cortical_NOG_NeuronCount: CCTE's Neurite Outgrowth Assay in rat cortical cells for Neuron Count, Mundy Lab (AID 2284236; active means hit-call score of the fitted dose curve at least 0.9, where 1 is the maximum;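 further: neurons counted by imaging betaIII-tubulin and Hoechst stained cortical cells; cells exposed to compound for about 48 hours before fixation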)
Outline: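 Read-out: neuron number by high-content imaging of betaIII-tubulin (Alexa Fluor-488) and Hoechst-labelled rat primary cortical cells.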

[8] = CCTE_Mundy_HCI_Cortical_NOG_BPCount: CCTE's Neurite Outgrowth Assay in rat cortical cells for Branch Point Count, Mundy Lab (AID 2284237);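 further: branch points counted about two days after chemical exposure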
Outline: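 Measured 50.33 h after dosing, this morphology endpoint uses rat primary cortical cultures labelled for betaIII-tubulin. Branch points are quantified by high-content imaging, with DMSO as negative control and baseline.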

[9] = CCTE_Mundy_HCI_hNP1_Casp3_7: CCTE's Caspase-Glo 3/7 Assay in human neuroprogenitor cells for Apoptosis, Mundy Lab (AID 2284240)
Outline: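 Luminescent caspase-3/7 readout, 26.5 h post-dose, in human neural progenitor cells from WA09 embryonic stem cells. Cells grew 40–44 h at 37 °C, 5% CO2 before chemical addition. Activity analysed as signal increase over DMSO baseline.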

[10] = CCTE_Mundy_HCI_hNP1_CellTiter: CCTE's Cell Titer-Glo 2 Assay in human neuroprogenitor cells for Viability, Mundy Lab (AID 2284241; active means hit-call score of the fitted dose curve at least 0.9, where 1 is the maximum)
Outline: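 Viability read as luminescent ATP content (CellTiter-Glo, 30 min room temperature) twenty-four hours after dosing, relative to DMSO. Cells: WA09-derived hNP1 neuroprogenitors on poly-L-ornithine/laminin, plated 40 to 44 hours before chemical.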

[11] = CCTE_Mundy_HCI_Cortical_Synap_Neur_Matur_NeuronCount: CCTE's Synaptogenesis and Neurite Maturation Assay in rat cortical cells for Neuron Count, Mundy Lab (AID 2284242; active means hit-call score of the fitted dose curve at least 0.9, where 1 is the maximum;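 further: hits reduce neuron count versus DMSO baseline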)
Outline: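 Rat primary cortical cells received AraC at DIV 5 to arrest glia, then were dosed with chemicals at DIV 7 through DIV 12. Fixed cells were stained for nuclei, MAP2 and synaptophysin, and neurons were counted by high-content imaging relative to DMSO.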

[12] = read-out: Monokine induced gamma interferon (MIG), CXCL9 (gene 4283); assay: BSK_KF3CT_MIG: BioMAP Diversity Plus: KF3CT Assay for Monokine induced gamma interferon (MIG) Biomarker Activity (AID 2284248); conditions: primary human keratinocytes with fibroblasts
Outline: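 KF3CT system: keratinocyte/fibroblast co-culture, 24 h post-dose, MIG by ELISA; activity vs DMSO, positive fitting direction.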

[13] = read-out: Collagen I, COL1A1 (gene 1277); assay: BSK_hDFCGF_CollagenI: BioMAP Diversity Plus: hDFCGF Assay for Collagen I Biomarker Activity (AID 2284250); conditions: primary human foreskin fibroblasts
Outline: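 Primary human foreskin fibroblasts (hDFCGF system) exposed to chemical for 24 h; Collagen I measured by ELISA. Activity fitted in the positive direction relative to DMSO baseline, with SRB total-protein staining in parallel cultures for overt cytotoxicity.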

[14] = read-out: Interferon-inducible T-cell alpha chemoattractant (ITAC), CXCL11 (gene 6373); assay: BSK_hDFCGF_ITAC: BioMAP Diversity Plus: hDFCGF Assay for Interferon-inducible T-cell alpha chemoattractant (ITAC) Biomarker Activity (AID 2284251); conditions: primary human foreskin fibroblasts
Outline: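 Primary human foreskin fibroblasts (hDFCGF system) treated for 24 h; I-TAC quantified by ELISA. Gain-direction fitting versus DMSO; parallel SRB staining of total protein flagged overt cytotoxicity.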

[15] = read-out: Plasminogen activator inhibitor-1 (PAI1), SERPINE1 (gene 5054); assay: BSK_KF3CT_PAI1: BioMAP Diversity Plus: KF3CT Assay for Plasminogen activator inhibitor-1 (PAI1) Biomarker Activity (AID 2284252); conditions: primary human keratinocytes with fibroblasts
Outline: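 Human primary keratinocyte/foreskin fibroblast co-culture was dosed with compound and sampled at 24 h. PAI-1 was quantified by ELISA, with activity fitted in the positive direction relative to DMSO vehicle as baseline.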

[16] = read-out: Interleukin-8 (IL8), CXCL8 (gene 3576); assay: BSK_KF3CT_IL8: BioMAP Diversity Plus: KF3CT Assay for Interleukin-8 (IL8) Biomarker Activity (AID 2284254); conditions: primary human keratinocytes with fibroblasts
Outline: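 Chemicals were added to co-cultured human keratinocytes and foreskin fibroblasts, incubated 24 h, then IL-8 was quantified by ELISA. Cytotoxicity was tracked by sulforhodamine B total-protein staining in parallel cultures.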

[17] = read-out: Intercellular Adhesion Molecule 1 (ICAM1), ICAM1 (gene 3383); assay: BSK_BE3C_ICAM1: BioMAP Diversity Plus: BE3C Assay for Intercellular Adhesion Molecule 1 (ICAM1) Biomarker Activity (AID 2284278); conditions: primary human bronchial epithelial cells;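 further: cell-surface ICAM-1 protein level quantified by ELISA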
Outline: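 Primary human bronchial epithelial cells were exposed to compound for 24 h, after which cell-surface ICAM-1 was quantified by ELISA. Activity was fitted in the gain-of-signal direction against DMSO as negative control and baseline.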

[18] = read-out: Interferon-inducible T-cell alpha chemoattractant (ITAC), CXCL11 (gene 6373); assay: BSK_BE3C_ITAC: BioMAP Diversity Plus: BE3C Assay for Interferon-inducible T-cell alpha chemoattractant (ITAC) Biomarker Activity (AID 2284279); conditions: primary human bronchial epithelial cells
Outline: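 The assay measures I-TAC levels by ELISA in human primary bronchial epithelial cell cultures 24 hours after chemical treatment. Values reflect signal increase over the DMSO baseline.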

[19] = read-out: Interleukin-8 (IL8), CXCL8 (gene 3576); assay: BSK_BE3C_IL8: BioMAP Diversity Plus: BE3C Assay for Interleukin-8 (IL8) Biomarker Activity (AID 2284280); conditions: primary human bronchial epithelial cells
Outline: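 Primary human bronchial epithelial cells (BE3C system) exposed 24 h; IL-8 measured by ELISA and fitted in positive direction versus DMSO. Overt cytotoxicity assessed by SRB total-protein staining in parallel cultures.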

[20] = read-out: Epidermal growth factor receptor (EGFR), EGFR (gene 1956); assay: BSK_BE3C_EGFR: BioMAP Diversity Plus: BE3C Assay for Epidermal growth factor receptor (EGFR) Biomarker Activity (AID 2284281); conditions: primary human bronchial epithelial cells
Outline: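 Human primary bronchial epithelial cells (BE3C system) dosed with chemicals; EGFR measured by ELISA at 24 h, fitted in the positive direction relative to DMSO. Cytotoxicity tracked in parallel cultures by SRB total-protein staining.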

In the case of `[Cd+2].[Cl-].[Cl-]`, the AC50 [1] is reported as 1.19 µM (active), the AC50 [2] is reported as 1.25 µM (active) and the AC50 [3] is reported as 2.71 µM (active). For the same compound, the AC50 [4] was 6.06 µM (active), the AC50 [5] was 8.98 µM (active) and the AC50 [6] was 4.14 µM (active). For the same compound, the AC50 [7] was 9.84 µM (active), the AC50 [8] was 18.9 µM (active) and the outcome [9] was “inactive”. The outcome [10] was “inactive”, the AC50 [11] was 0.728 µM (active) and the AC50 [12] was 33.6 µM (active) and 36.8 µM (active). The AC50 [13] was 1.42 µM (active) and 465 nM (active), the AC50 [14] was 10 µM (active) and 7.2 µM (active) and the AC50 [15] was 34.5 µM (active) and 29.9 µM (active). The AC50 [16] was 26.8 µM (active), the outcome [16] was “inactive” and the outcome [17] was “inactive”. The AC50 [18] was 28.9 µM (active) and 31.5 µM (active), the AC50 [19] was 0.0538 µM (active) and the outcome [19] was “inactive”. For the same compound, the AC50 [20] was 31.6 µM (active) and 12.3 µM (active).
